Assay [1] deals with PRMT1 (protein arginine N-methyltransferase 1). Kind of assay: PRMT1 binders on small-molecule microarrays, primary screen, biochemical, small-molecule microarray, 635 nm fluorescence (AID 1088).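 Also: binding of Prmt1 protein to compounds spotted on small-molecule microarray slides.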 The note with it: small-molecule microarray binding, higher = more signal.
The nature of assay [2]: yeast growth modulation, basal conditions, primary screen, YJM789 clinical isolate, OD600, 24 h (AID 1089).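 Also: growth of clinical yeast isolate S. cerevisiae YJM 789 seeded 1000 cells per well; test concentration not given here.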 The note with it: S. cerevisiae YJM789 growth, higher = more signal, called active from +8 up or from −8 down.
The nature of assay [3]: fission yeast growth modulation, primary screen, strain 972, OD600, 24 h, no modulator (AID 1090).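 Also: basal condition with compound alone and no growth modifier present; test concentration not given here.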 The note with it: S. pombe 972 growth, higher = more signal, called active from +8 up or from −8 down.
Assay [4] is described as follows: S. cerevisiae growth modulation with rapamycin, primary screen, strain BY4716, OD600, 96 h (AID 1091). Also: test concentration not given here. The note with it: higher = more signal, called active from +8 up or from −8 down.
Assay [5] deals with Torsin-1A-interacting protein 2 (Homo sapiens) (UniProt Q8NFQ8). Nature of the assay: LULL1 binders on small-molecule microarray, primary screen, cell lysate, human LULL1 lysate, 635/667 nm fluorescence (AID 1092).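 Also: probe is lysate of COS7 cells overexpressing human LULL1; score merges per-feature 667 nm fluorescence with signal-to-noise.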 The note with it: hLULL1 lysate binding, 635 nm fluorescence, higher = more signal.
Assay [6] is described as follows: E. coli growth modulation, two-sided OD650, primary screen, E. coli filamentation project, strain DRC41, 24 h (AID 1093).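 Also: MC1000 strain lacking acrAB efflux and sulA so SOS filamentation is blocked; test concentration not given here.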 The note with it: OD650, 24 h, higher = more signal, called active from +8 up or from −8 down.
Assay [7] is described as follows: small-molecule microarray binders of probe aLefty2, primary screen, biochemical, biotinylated probe, 635/667 nm fluorescence (AID 1094).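 Also: score merges spot fluorescence near 667 nm with spot signal-to-noise ratio.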 The note with it: higher = more signal.
Assay [8] deals with Noggin (protein binding on small-molecule microarray). Kind of assay: Noggin binders on small-molecule microarray, primary screen, biochemical, 635/667 nm fluorescence (AID 1095).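 Also: score merges 667 nm feature fluorescence with signal to noise over triplicate slides.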 The note with it: 635 nm fluorescence, higher = more signal.
In assay [9] the target is Neurogenic locus notch homolog protein 3 (Homo sapiens) (UniProt Q9UM47). Nature of the assay: NOTCH3 binders on small-molecule microarray, primary screen, biochemical, 635/667 nm fluorescence (AID 1096). The note with it: NOTCH3 binding, 635 nm fluorescence, higher = more signal.
Assay [10] can be described thus: small-molecule microarray binders of probe aEGFR, primary screen, biochemical, biotinylated probe, 635/667 nm fluorescence (AID 1097).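 Also: probe is a biotinylated anti-EGFR antibody binding compounds printed on slides; score combines fluorescence near 667 nm and signal to noise of each spot.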 The note with it: higher = more signal.
Assay [11] has as its system Plasmodium falciparum Sir2 (PF13_0152, Sir2A). Nature of the assay: pfSir2 binders on small-molecule microarrays, primary screen, biochemical, small-molecule microarray, 635 nm fluorescence (AID 1098).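 Also: score merges spot fluorescence intensity with its signal-to-noise ratio.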 The note with it: small-molecule microarray binding, fluorescence 635 nm; higher = more signal.
A short description of assay [12]: small-molecule microarray binders of probe aDKK1, primary screen, biochemical, biotinylated probe, 635/667 nm fluorescence (AID 1099).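 Also: score merges 667nm spot fluorescence with signal to noise across triplicate slides; reference of the scale not given here.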 The note with it: higher = more signal.
Assay [13] can be described thus: small-molecule microarray binders of probe aCHRDL2, primary screen, biochemical, biotinylated probe, 635/667 nm fluorescence (AID 1100). The note with it: higher = more signal.
Assay [14] is described as follows: splicing luciferase reporter signal modulators, primary screen, spliceosome inhibition project, cell-based, HEK293, splice +/- reporter (AID 1101).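 Also: HEK293 cells carrying a splicing-competent luciferase reporter gene; test concentration not given here.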 The note with it: luminescence, 24 h, higher = more signal, called active from +8 up or from −8 down. In general terms: A reporter such as luciferase makes a cellular process visible.
Assay [15] deals with Fibroblast growth factor 10 (Homo sapiens) (UniProt O15520). Kind of assay: FGF10 binders on small-molecule microarrays, primary screen, biochemical, small-molecule microarray, 635 nm fluorescence (AID 1102). The note with it: FGF10 binding, fluorescence 635 nm, higher = more signal.
For assay [16], the system named is glycogen synthase kinase-3 (GSK3A per assay name; protocol says GSK3B). Kind of assay: GSK3 binders on small-molecule microarrays, primary screen, biochemical, small-molecule microarray, 635 nm fluorescence, GSK3A (AID 1103). Also: the record names both GSK3A and GSK3B. The note with it: small-molecule microarray binding, fluorescence 635 nm; higher = more signal.
Assay [17] addresses Epidermal growth factor receptor (Homo sapiens) (UniProt P00533). Nature of the assay: EGFR binders on small-molecule microarrays, primary screen, biochemical, small-molecule microarray, 635 nm fluorescence (AID 1104).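 Also: score merges 667 nm emission intensity with spot signal to noise over triplicate slides.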 The note with it: EGFR binding, higher = more signal.
Assay [18] concerns the target Follistatin-related protein 3 (Homo sapiens) (UniProt O95633). Nature of the assay: FSTL3 binders on small-molecule microarrays, primary screen, biochemical, small-molecule microarray, 635 nm fluorescence (AID 1105).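 Also: score merges emission near 667 nm and signal to noise per printed spot across three slides.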 The note with it: FSTL3 binding, higher = more signal.
The target in assay [19] is Dickkopf-related protein 1 (Homo sapiens) (UniProt O94907). Nature of the assay: DKK1 binders on small-molecule microarrays, primary screen, biochemical, small-molecule microarray, 635 nm fluorescence scan (AID 1106).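 Also: score merges emission near 667 nm with signal to noise over three replicate slides.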 The note with it: DKK1 binding, higher = more signal.
Assay [20] has as its system Inhibin beta A chain (activin A). Nature of the assay: INHBA (activin A) binders on microarrays, primary screen, biochemical, small-molecule microarray, 635 nm fluorescence scan (AID 1107).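 Also: mouse activin A protein probed at 4.33 µg/mL on printed slides; score merges bound-protein fluorescence near 667 nm with spot signal-to-noise.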 The note with it: small-molecule microarray binding, higher = more signal.

Calls of active or inactive are those of the source.

Epidermal growth factor receptor (Homo sapiens), sequence (P00533 whole entry, looked up): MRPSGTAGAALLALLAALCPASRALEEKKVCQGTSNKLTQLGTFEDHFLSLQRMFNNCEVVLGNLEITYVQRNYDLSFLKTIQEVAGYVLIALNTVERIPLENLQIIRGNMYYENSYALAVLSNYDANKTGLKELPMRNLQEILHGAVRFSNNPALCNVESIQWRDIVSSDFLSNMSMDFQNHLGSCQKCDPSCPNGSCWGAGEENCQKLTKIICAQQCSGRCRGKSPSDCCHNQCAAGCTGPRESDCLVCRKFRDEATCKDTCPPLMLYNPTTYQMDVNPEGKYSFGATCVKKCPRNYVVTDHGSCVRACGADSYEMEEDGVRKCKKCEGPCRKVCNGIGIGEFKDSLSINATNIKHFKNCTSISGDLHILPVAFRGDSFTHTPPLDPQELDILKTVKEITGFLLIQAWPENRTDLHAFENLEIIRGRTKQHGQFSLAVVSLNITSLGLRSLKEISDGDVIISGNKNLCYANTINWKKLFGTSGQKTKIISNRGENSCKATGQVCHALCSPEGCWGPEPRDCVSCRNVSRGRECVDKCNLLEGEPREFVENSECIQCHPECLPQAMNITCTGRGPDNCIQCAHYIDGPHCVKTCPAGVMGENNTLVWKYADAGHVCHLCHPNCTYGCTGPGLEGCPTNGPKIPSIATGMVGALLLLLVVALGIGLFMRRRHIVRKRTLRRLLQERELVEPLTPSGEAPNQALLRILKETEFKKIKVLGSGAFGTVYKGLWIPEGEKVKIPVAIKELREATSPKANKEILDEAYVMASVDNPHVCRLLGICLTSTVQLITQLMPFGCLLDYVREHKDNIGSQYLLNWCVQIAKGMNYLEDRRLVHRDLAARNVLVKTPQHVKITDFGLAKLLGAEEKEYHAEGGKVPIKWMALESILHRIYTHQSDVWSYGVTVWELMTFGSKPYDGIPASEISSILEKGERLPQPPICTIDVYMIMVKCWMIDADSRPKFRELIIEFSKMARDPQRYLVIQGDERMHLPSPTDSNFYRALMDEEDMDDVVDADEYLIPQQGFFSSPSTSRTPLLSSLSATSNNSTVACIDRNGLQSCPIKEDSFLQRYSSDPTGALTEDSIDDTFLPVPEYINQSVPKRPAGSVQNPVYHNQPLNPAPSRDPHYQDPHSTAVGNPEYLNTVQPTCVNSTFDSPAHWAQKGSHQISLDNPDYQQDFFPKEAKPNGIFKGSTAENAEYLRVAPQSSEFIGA
Fibroblast growth factor 10 (Homo sapiens), sequence (O15520 whole entry, looked up): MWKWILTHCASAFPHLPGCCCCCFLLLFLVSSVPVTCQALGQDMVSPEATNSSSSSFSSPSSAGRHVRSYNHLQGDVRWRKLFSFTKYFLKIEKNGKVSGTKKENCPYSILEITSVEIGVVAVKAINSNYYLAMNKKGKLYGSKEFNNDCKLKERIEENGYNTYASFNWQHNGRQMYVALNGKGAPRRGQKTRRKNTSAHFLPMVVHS
Torsin-1A-interacting protein 2 (Homo sapiens), sequence (Q8NFQ8 whole entry, looked up): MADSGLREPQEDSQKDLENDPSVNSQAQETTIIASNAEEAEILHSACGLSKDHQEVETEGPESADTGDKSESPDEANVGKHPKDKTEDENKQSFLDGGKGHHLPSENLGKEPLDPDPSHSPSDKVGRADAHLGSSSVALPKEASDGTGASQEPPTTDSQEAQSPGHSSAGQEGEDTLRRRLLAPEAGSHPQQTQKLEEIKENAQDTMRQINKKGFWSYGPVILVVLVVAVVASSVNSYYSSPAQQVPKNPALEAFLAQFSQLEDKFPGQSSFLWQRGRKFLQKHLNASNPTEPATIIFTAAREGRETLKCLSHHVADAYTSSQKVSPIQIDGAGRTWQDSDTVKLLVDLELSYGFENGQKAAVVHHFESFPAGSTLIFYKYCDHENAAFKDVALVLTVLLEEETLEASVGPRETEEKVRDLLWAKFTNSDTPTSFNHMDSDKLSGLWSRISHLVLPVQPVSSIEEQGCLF
Follistatin-related protein 3 (Homo sapiens), sequence (O95633 whole entry, looked up): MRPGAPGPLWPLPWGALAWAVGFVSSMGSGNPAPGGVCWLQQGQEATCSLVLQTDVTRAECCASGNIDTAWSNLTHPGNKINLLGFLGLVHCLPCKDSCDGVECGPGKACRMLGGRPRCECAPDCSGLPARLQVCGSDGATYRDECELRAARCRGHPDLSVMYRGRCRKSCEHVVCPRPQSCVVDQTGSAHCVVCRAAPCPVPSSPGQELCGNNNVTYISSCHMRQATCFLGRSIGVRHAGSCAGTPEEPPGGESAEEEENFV
Neurogenic locus notch homolog protein 3 (Homo sapiens), sequence (Q9UM47 whole entry, looked up): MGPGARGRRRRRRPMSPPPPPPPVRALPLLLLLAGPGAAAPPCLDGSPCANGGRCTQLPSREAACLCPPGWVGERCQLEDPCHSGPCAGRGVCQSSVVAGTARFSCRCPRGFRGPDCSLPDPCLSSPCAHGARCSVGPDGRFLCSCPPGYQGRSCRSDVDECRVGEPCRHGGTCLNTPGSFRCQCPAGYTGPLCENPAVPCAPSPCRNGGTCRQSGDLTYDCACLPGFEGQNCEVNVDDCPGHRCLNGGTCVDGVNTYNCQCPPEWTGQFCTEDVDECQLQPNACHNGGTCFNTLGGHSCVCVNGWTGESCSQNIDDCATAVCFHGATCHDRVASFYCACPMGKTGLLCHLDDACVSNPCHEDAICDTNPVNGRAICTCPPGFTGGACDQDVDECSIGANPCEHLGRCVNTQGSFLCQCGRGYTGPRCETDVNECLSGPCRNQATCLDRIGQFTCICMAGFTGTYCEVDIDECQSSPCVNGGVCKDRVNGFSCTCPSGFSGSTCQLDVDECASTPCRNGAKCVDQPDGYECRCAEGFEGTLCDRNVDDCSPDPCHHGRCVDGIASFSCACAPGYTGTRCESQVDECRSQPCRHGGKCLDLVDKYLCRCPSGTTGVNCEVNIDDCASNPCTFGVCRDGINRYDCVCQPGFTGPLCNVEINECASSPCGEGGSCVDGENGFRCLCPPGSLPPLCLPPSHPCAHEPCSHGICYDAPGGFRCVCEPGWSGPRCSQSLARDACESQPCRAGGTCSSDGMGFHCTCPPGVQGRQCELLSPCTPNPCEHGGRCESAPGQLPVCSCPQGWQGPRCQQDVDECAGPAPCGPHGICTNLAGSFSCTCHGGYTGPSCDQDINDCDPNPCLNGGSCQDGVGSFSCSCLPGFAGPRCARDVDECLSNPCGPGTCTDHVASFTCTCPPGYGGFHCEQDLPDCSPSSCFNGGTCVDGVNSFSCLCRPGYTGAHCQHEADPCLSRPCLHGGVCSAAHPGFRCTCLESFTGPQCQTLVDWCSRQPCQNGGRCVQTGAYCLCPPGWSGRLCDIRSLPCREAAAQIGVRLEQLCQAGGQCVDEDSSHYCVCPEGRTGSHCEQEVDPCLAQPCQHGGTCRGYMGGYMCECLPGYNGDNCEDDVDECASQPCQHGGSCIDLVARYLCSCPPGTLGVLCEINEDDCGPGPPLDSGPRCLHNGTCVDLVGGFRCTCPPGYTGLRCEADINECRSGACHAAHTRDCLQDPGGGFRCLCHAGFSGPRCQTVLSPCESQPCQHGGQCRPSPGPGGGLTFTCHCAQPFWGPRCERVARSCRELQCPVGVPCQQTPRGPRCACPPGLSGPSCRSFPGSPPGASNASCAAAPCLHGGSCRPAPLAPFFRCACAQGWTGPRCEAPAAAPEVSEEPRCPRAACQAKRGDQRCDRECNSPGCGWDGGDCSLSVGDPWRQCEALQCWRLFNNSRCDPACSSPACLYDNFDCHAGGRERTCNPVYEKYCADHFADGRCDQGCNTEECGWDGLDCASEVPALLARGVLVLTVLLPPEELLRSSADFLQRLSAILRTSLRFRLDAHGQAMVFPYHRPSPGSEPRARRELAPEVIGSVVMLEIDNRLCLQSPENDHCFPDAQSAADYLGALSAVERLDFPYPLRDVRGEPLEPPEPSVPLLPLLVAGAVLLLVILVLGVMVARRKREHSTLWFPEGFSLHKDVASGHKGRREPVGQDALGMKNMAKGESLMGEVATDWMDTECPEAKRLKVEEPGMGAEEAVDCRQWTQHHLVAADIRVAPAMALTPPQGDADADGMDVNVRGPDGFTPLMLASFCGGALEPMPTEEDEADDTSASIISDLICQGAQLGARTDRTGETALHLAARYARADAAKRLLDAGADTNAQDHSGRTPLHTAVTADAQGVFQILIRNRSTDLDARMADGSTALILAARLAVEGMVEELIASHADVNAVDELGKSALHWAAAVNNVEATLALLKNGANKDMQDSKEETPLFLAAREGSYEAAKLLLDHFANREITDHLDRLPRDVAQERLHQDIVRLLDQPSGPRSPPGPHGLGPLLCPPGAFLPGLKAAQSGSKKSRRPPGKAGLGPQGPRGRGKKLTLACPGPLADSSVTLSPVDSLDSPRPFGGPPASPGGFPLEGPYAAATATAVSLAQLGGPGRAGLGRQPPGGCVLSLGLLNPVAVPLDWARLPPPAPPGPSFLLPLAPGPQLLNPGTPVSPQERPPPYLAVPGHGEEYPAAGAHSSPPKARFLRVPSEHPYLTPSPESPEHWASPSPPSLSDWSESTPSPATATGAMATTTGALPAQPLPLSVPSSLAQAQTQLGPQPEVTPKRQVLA
Dickkopf-related protein 1 (Homo sapiens), sequence (O94907 whole entry, looked up): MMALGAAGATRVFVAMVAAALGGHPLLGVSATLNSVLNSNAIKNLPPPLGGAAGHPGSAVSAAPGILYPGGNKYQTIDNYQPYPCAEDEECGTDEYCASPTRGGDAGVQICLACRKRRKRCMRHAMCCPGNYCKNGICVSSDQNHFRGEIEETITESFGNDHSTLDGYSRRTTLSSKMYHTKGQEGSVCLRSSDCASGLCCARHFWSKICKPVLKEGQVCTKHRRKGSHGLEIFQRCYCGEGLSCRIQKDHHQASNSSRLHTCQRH

For the compound `CC(C)(C)OC(=O)CC[C@]1(C(=O)O)N=C(c2ccc(OCCCO)cc2)O[C@H]1c1ccccc1CN=[N+]=[N-]`, the composite z-score in assay [1] was -0.619; in assay [5] it was 2; in assay [7], -0.0991; in assay [8], -0.465; in [9], 0.168; in assay [10], -0.103. Moreover, the composite z-score in [11] was 0.814; in assay [12] it was 0.905; in assay [13] it was 0.764; in assay [15], 0.253; in [16], -0.138; in assay [17], -0.554. Besides, the composite z-score in assay [18] was -0.507; in assay [19], -0.134; in assay [20], 0.923. In addition, the z-score is 0.832 (inactive) in assay [2]; 0.291 (inactive) in assay [3]; -0.683 (inactive) in assay [4]; 0.275 (inactive) in assay [6]; 0.325 (inactive) in assay [14].
Consider `CCCCC(CC)C(O)C1C=CC2C(=O)N(c3ccccc3)C(=O)C2N1Nc1ccc([N+](=O)[O-])cc1` (stereo not given), for which the composite z-score was determined as 1.55 in assay [1]; 3.65 in [5]; 0.0958 in assay [7]; 0.547 in assay [8]; 1.03 in [9]; 0.11 in assay [10]. Besides, the composite z-score turned out to be 1.31 in assay [11]; 0.68 in assay [12]; 0.457 in assay [13]; 1.01 in assay [15]; 1.34 in assay [16]; 0.444 in [17]. Further, the results for the composite z-score in assay [18], in [19] and in [20] were 1.34, 0.155 and 0.532, respectively. The z-score in [2] was -0.777 (inactive); in [3] it was -0.126 (inactive); in [4], 1.44 (inactive); in assay [6], -0.191 (inactive); in [14], 0.63 (inactive).
As to `COc1ccc(C(O)C2C=CC3C(=O)N(Cc4ccccc4)C(=O)C3N2n2cnnc2)c2ccccc12` (stereo not given), the composite z-score in [1] was 1.17; in assay [5], 2.81; in assay [7], -0.238; in assay [8] it was -0.641; in [9], 0.556; in assay [10], -0.175. Besides, the composite z-score was 1.83 in [11]; -0.0611 in assay [12]; 0.873 in assay [13]; -1.12 in assay [15]; 0.233 in assay [16]; -1.17 in [17]. The composite z-score in assay [18] was 0.127; in assay [19], -1.45; in [20], 0.48. In addition, the z-score was -0.346 (inactive) in [2]; 0.0768 (inactive) in assay [3]; -0.282 (inactive) in [4]; -0.671 (inactive) in assay [6]; -0.781 (inactive) in assay [14].
On to `CN1C(=O)[C@@]2(CCS(=O)(=O)c3ccccc3)N=C(c3ccc(OCCCO)cc3)O[C@H]2c2ccccc21`, for which the composite z-score in assay [1] was 1.53; in [5], 3.05; in assay [7] it was 0.276; in assay [8] it was 0.931; in assay [9], 0.377; in assay [10] it was -0.0493. Further, the composite z-score in [11] turned out to be 1.12; in [12], 0.0859; in [13], 0.861; in assay [15], 0.939; in [16] it was 1.32; in assay [17] it was 0.364. For the same compound, the composite z-score turned out to be 1.05 in assay [18], 0.172 in [19] and 0.615 in [20]. Besides, the z-score in [2] is -0.175 (inactive); in assay [3] it was -0.585 (inactive); in assay [4] it was 2.05 (inactive); in [6] it was 0.708 (inactive); in assay [14], -1.06 (inactive).
On to `C[C@@H](OCc1ccccc1)C1NC(=O)[C@@]23C(=O)N[C@@H](Cc4ccccc4)C2[C@H](C)[C@@]2(C)O[C@H]2C3/C=C/C/C=C\CNC(=O)CNC1=O` (stereo not given in full), for which the composite z-score in assay [1] is -0.615; in [5], 0.621; in [7], -0.145; in [8] it was -0.526; in [9] it was -0.0955; in assay [10] it was -0.24. Moreover, the composite z-score in [11] is 1.4; in [12], -0.354; in assay [13], -0.217; in assay [15], -0.389; in [16] it was -0.764; in assay [17] it was -0.497. Further, the composite z-score in [18] was -0.467; in [19] it was -0.166; in [20], 1.57. For the same compound, the z-score was 0.569 (inactive) in assay [2]; -1.32 (inactive) in assay [3]; -0.929 (inactive) in assay [4]; -0.557 (inactive) in [6]; 0.848 (inactive) in assay [14].

Values taken from PubChem BioAssay.
